# Out of some 2,500 compounds screened, about 360 (14%) were called active.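 How the source made its calls: active means signal-lowering compounds whose fitted half-maximal concentration AC50 is no higher than ten times their top tested concentration; inconclusive means flat curve with 30 to 70% inhibition, or poor fit; inactive means flat within 30%, signal increase, or AC50 above limit.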 A selection follows.
# Assay: non-specific inhibitors of H2O2 luminol chemiluminescence – biochemical, luminescence, no ALR or DTT, cherry-pick, artefact control for ALR inhibitor project, dose response (AID 540356)
# Conditions: HRP/H2O2 luminol luminescence counterscreen; series mostly up to 10 µM
row,SMILES,AC50
1,O=C(Nc1nc(-c2ccccc2)ns1)c1cccs1,inactive
2,CCS(=O)(=O)N1Cc2ccccc2CC1C(=O)N1CCN(c2ccccc2)CC1 (stereo unspecified),inactive
3,O=S(c1ccc2ccccc2c1)c1cnns1 (stereo unspecified),inactive
4,COc1ccc(S(=O)(=O)N/N=C(/C)c2ccncc2)c(OC)c1,inactive
5,O=S(=O)(c1ccc2ccccc2c1)N1CCN=C1SCc1cccnc1,inactive
6,O=C(NNc1nc2cc3c(cc2s1)OCO3)c1ccccc1,inactive
7,O=[N+]([O-])c1ccc(-c2cn(-c3ccccc3F)c(=S)[nH]2)cc1,inactive
8,COC(=O)c1sccc1NC(=O)c1cc(C)on1,inactive
9,COc1ccc(Br)cc1C(=O)Nc1ccc(O)cc1,inactive
10,Brc1ccc(CN2CCN(c3ccccc3)CC2)o1,inactive
11,Nc1ccc(-c2nc3cc(N)ccc3o2)cc1,inactive
12,COc1ccc(OC)c(C2C(C#N)=C(N)Oc3cc(N)ccc32)c1 (stereo unspecified),inactive
13,CC(=O)N1CCN(c2ccc(NCc3ccccc3)cc2)CC1,8.41 µM (active)
14,Cc1ccc(Sc2ccc(S(=O)(=O)Nc3ccc(C(=O)O)cc3)cc2)cc1C,inactive
15,COc1cc(/C=N/NC(=O)C2C3CCCCC32C)cc(Br)c1O (stereo unspecified),inactive
16,c1ccc(-c2cc(N3CCCCCC3)n[nH]2)cc1,inactive
17,O=c1oc2ccccc2cc1-c1ccc(O)cc1,inactive
18,Nc1ccc2nc(COc3ccccc3)[nH]c2c1,inactive
19,Cc1nc(-c2cccc(N)c2)cs1,inactive
20,CCN(CC)Cc1c(-c2ccccc2)[nH]c2ccc(C)cc2c1=O,inactive
21,O=c1cc(-c2cccc([N+](=O)[O-])c2)[nH][nH]1,inactive
22,Nc1ccc2oc(-c3cccs3)nc2c1,inactive
23,CCCCC(NC(=O)Cc1c(C)c2cc3c(C)c(C)oc3c(C)c2oc1=O)C(=O)O (stereo unspecified),inactive
24,Cc1cc(C(=O)NNc2ccc(F)cc2)no1,inactive
25,Cn1c(CSCc2ccc(Cl)cc2)n[nH]c1=S,inactive

row,SMILES,AC50
1,CN(C)S(=O)(=O)c1ccc(-c2cn3ccccc3n2)cc1,inactive
2,COc1ccc(OC)c(N(CC(N)=O)S(=O)(=O)c2ccc(OC)c(OC)c2)c1,inactive
3,CN(C)c1ccc(-c2n[nH]c(=S)n2-c2ccccc2)cc1,inactive
4,Cc1cccc(N2CCN(C(=O)C3CCCN(S(=O)(=O)c4cnc[nH]4)C3)CC2C)c1 (stereo unspecified),inactive
5,CCN(CCCNS(=O)(=O)c1ccc2c(c1)CCN2C(C)=O)c1cccc(C)c1,inactive
6,COc1cccc(/C=N/NC(=O)CNC(=O)c2ccncc2)c1O,inactive
7,COc1ccc(N2CCN(C(=O)c3ccc(SC)cc3OC)CC2)cc1,inactive
8,Nc1nc(-c2c[nH]c3ccccc23)cs1,inactive
9,O=C(CNc1ccc2ccccc2c1)NNC1=NCCC1,inactive
10,O=Cc1ccc(O)c(O)c1,inactive
11,COc1cc(/C=N/Nc2nc(=O)[nH]nc2C)ccc1O,inactive
12,CCN(CCNS(=O)(=O)c1ccc2[nH]c(=O)sc2c1)c1ccccc1,inactive
13,O=c1[nH]c(/C=C\c2cccc(F)c2)nc(O)c1[N+](=O)[O-],inactive
14,O=C(Cc1ccccc1)NNc1c2ccccc2nc2ccccc12,inactive
15,O=C(NNc1cc(Br)c(O)c(Br)c1)c1ccccc1,inactive
16,COC(=O)/C=C/S(=O)(=O)c1ccc(NC(C)=O)cc1,inactive
17,CNc1nnc(CSc2nc3ccccc3s2)s1,inactive
18,Cc1ccc2nc(-c3cccc(N)c3)[nH]c2c1,inactive
19,Oc1ccc(NCc2cccs2)cc1,inactive
20,Cc1cccc2nc(-c3cccnc3)c(Nc3ccccc3)n12,inactive
21,Nc1cccc(CCc2ccncc2)c1,inactive
22,COc1ccccc1C(=O)NCCN1CCN(c2ccccc2)CC1,inactive
23,Cc1ccc(S(=O)(=O)N2CCN=C2SCc2cccnc2)cc1,inactive
24,O=C(C1CCCC1)N1CCCC(Nc2ccccc2)C1 (stereo unspecified),inactive
25,COc1ccc(CNc2nc3ccccc3n2C(C)C)c(O)c1,inactive

row,SMILES,AC50
1,CC(C)NS(=O)(=O)c1ccc2c(c1)NCC2,inactive
2,C/C(=N\Nc1cccc(Cl)c1)c1ccncc1,inactive
3,CCN(CC)c1ccc(CN2CCCCCC2)cc1,inactive
4,CCc1c(C)c2cc(Cl)c(O)c(CN3CCCCC3)c2oc1=O,inactive
5,Cn1c(C2CCCCC2)nc2cc(N)ccc21,inactive
6,ClCc1csc(-c2ccc(Cl)cc2)n1,inactive
7,CSc1nc(O)c(Nc2cccc(Cl)c2)c(=O)[nH]1,inactive
8,NNC(=O)c1cccc(COc2ccccc2Br)c1,inactive
9,S=c1[nH]nc(-c2ccco2)n1C1CCCCC1,inactive
10,CC(C)c1ccc(NC2CCCN(C(=O)c3cscn3)C2)cc1 (stereo unspecified),inactive
11,COc1ccc(N2C(=O)CSC2c2ccncc2)cc1 (stereo unspecified),inactive
12,Cc1ccc(NNC(=O)c2ccno2)cc1C,0.635 µM (active)
13,COc1ccc(-c2cn[nH]c2-c2ccc(OC)cc2O)cc1,inactive
14,CC(=O)Oc1cc2oc(=O)cc(C)c2cc1Cl,inactive
15,O=C(CN1C(=O)CCC1=O)NNc1ccc2ccccc2c1,0.0915 µM (active)
16,O=C(O)Cn1cc(C(=S)N2CCCCC2)c2ccccc21,inactive
17,CN1CC(=O)N(CC(=O)Nc2ccc(SC(F)F)cc2)C1=O,inactive
18,Cc1cc(N)n2ncc(-c3ccccc3)c2n1,inactive
19,Cn1c(=O)c2c(nc(N/N=C/c3ccncc3)n2Cc2ccccc2)n(C)c1=O,inactive
20,Cc1cc(C)nc(NNC(=O)c2ccccc2O)n1,inactive
21,Nc1ccc2nc[nH]c2c1,inactive
22,COc1ccc(Nc2cccc(Cl)c2)c(C(=O)O)c1,inactive
23,Cc1occc1C(=O)N1CCCC(Nc2ccc(C(C)C)cc2)C1 (stereo unspecified),inactive
24,O=C(NCCN1CCCc2ccccc21)C1CCC(=O)N(CCc2ccccc2)C1 (stereo unspecified),inactive
25,O=C1N/C(=N\S(=O)(=O)Cc2ccccc2)S/C1=C/c1cc([N+](=O)[O-])ccc1O,inactive

row,SMILES,AC50
1,Cc1nc2ccc(-c3nc4ccc(N)cc4[nH]3)cc2[nH]1,4.68 µM (active)
2,COc1cc(/C=N/NC(=O)Cn2cnc3c2c(=O)n(C)c(=O)n3C)ccc1O,inactive
3,COc1cc(/C=N/N2C(C)CCCC2C)cc(Br)c1O (stereo unspecified),inactive
4,CCCn1cnc2cc(NCc3ccccc3O)ccc21,inactive
5,Cc1cc(C)n2cc(CSc3nc4ccccc4[nH]3)nc2n1,inactive
6,COc1ccc2nc(-c3ccc(N)cc3)[nH]c2c1,inactive
7,COc1cc(CNc2ncc(-c3ccc(Cl)cc3)n2C)cc(OC)c1OC,inactive
8,Cc1ccc(O)c(NC(=O)CCCC(=O)O)c1,inactive
9,NNC(=O)CCc1nc2ccc(O)cc2[nH]1,10.3 µM (active)
10,FC(F)(F)c1ccc(-c2nc(=S)[nH][nH]2)cc1,inactive
11,CC(C)=NNc1nc(-c2ccccc2)cs1,inactive
12,Cc1[nH]c2ccccc2c1/C=N/NC(=O)Cc1cccs1,inactive
13,COc1cc(/C=C2\CCCc3c2nc2ccccc2c3C(=O)O)cc(Br)c1O,inactive
14,Oc1cc2c(cc1O)C(c1ccccc1)CNCC2 (stereo unspecified),4.68 µM (active)
15,CCN(CC)c1ccc(/C=N/NC(=O)c2cccc(N3CCCC3=O)c2)cc1,inactive
16,COc1ccc(C(=O)N2CCN=C2SCc2cccnc2)c(OC)c1,inactive
17,COc1ccc(N=C2C(=O)Nc3ccccc32)cc1,inactive
18,Nc1ccc2sc(N)nc2c1,inactive
19,Clc1ccc(/C=C/c2ncc3ccccn23)cc1,inactive
20,O=C(O)c1cc(O)ccc1NC(=O)c1cccc2ccccc12,inactive
21,COc1cc(/C=N/Nc2ccccc2)ccc1O,inactive
22,COc1cc(/C=N/N2C(=O)C3C4C=CC(CC4)C3C2=O)ccc1O (stereo unspecified),inactive
23,O=C(Nc1ccc2snnc2c1)N1CCN(c2ccccc2)CC1,inactive
24,CNc1nnc(-c2cccc(N(C)C)c2)s1,1.05 µM (active)
25,COc1ccc(C(=O)N2CCCC(Nc3ccc(C)c(C)c3)C2)cc1 (stereo unspecified),inactive

row,SMILES,AC50
1,O=S(=O)(Nc1ccc(N2CCCCC2)cc1)c1cccc2cccnc12,inactive
2,COc1ccc(C2=CSC3=NNC4(CCCCC4)NN23)cc1,inactive
3,O=C(O)CCc1ccc(-c2cccs2)n1NC(=O)c1cccs1,inactive
4,O=C(O)C(c1ccccc1)N1C(=O)/C(=C\c2ccc(-c3cccc(Cl)c3)o2)SC1=S (stereo unspecified),inactive
5,CCN(CC)c1ccc(NC(=O)CN2CCN(c3ccc(F)cc3)CC2)cc1,inactive
6,C/C(=N\NC(=O)c1csc2ccccc12)c1ccc(O)cc1,inactive
7,COc1ccc(N2C(=O)CSC2c2ccc([N+](=O)[O-])cc2)cc1 (stereo unspecified),inactive
8,O=C(O)C(c1ccccc1)N1C(=O)/C(=C\c2ccc(O)c(O)c2)SC1=S (stereo unspecified),5 µM (active)
9,CN(C)S(=O)(=O)c1cccc(-c2cn3cccnc3n2)c1,inactive
10,Nc1cccc(C(=O)Nc2ccc3nc(-c4cccnc4)[nH]c3c2)c1,inactive
11,Nc1ncc(-c2ccccc2)c(-c2ccc(O)cc2O)n1,inactive
12,S=c1[nH]nc(-c2cccc3ccccc23)n1-c1cccnc1,inactive
13,COc1ccc(N2CCN(CC(=O)Nc3ccc(C)c(C)c3)CC2)cc1,inactive
14,Cc1ccc(S(=O)(=O)Nc2c(C(=O)O)[nH]c3ccccc23)c(C)c1,inactive
15,Cc1cc(-c2nsc(=O)o2)c(S(C)(=O)=O)s1,inactive
16,CC(=O)N/N=C/c1cc(C)n(-c2ccc(Br)cc2)c1C,inactive
17,Cc1cccc(/C=N/n2c(-c3ccccc3)n[nH]c2=S)c1O,inactive
18,Cc1nc(C)c(/C(O)=C\c2nc3ccc([N+](=O)[O-])cc3oc2=O)o1,inactive
19,O=C(NCC(=O)N1CCN(c2ccccc2O)CC1)c1cccs1,inactive
20,C/C(=N\Nc1ccc(C(=O)O)cc1)c1ccc(Br)cc1,inactive
21,CCN(CC)CCCN(C(=O)c1cccc(C)c1)c1nc(-c2ccc(OC)cc2)cs1,inactive
